In PubChem BioAssay AID2289 (National Center for Advancing Translational Sciences (NCATS), 2010):
Hit rate of the full screen: of about 340,000 compounds, about 3,300 (0.97%) were called active. Inconclusive results (about 9%) are left out. The call rests on the fitted dose curve; in most records, active means well fitted inhibition curve with a large enough effect; inconclusive means small, poorly fitted or top-dose-only effect, or effect the other way; inactive means flat fitted curve, though single readings scatter. The list shows a part of the results.

assay: qHTS Assay for Modulators of miRNAs and/or Inhibitors of miR-21; conditions: HeLa miR-21-FLuc reporter, luciferase luminescence, 48 h; actives lower the signal; further: nearly all actives have a fitted effect of over 55% in size
In short: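 HeLa cells endogenously expressing miR-21, stably carrying CMV-driven firefly luciferase with a downstream miR-21 binding site, 2000 cells/well. Titrations up to approximately 40 uM, 48 hours; luciferase luminescence read.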
Potency means the concentration at half of the fitted maximal effect.

Potency, active:
CCN1CCN(c2ncnc3c2cnn3-c2ccc(C)c(C)c2)CC1 1.65 µM
CCN(CC)c1ccc(/C=C(\C#N)C(N)=O)cc1 14.7 µM
COc1cccc(/C(N)=N/OC(=O)Cc2ccccc2[N+](=O)[O-])c1 9.27 µM
CN1CCN(C(=S)c2ccc(-c3cccc(Cl)c3Cl)o2)CC1 5.21 µM
COc1ccc(C(=O)C(OC(=O)c2ccccc2Cl)c2ccccc2)cc1 (centres undefined) 14.7 µM
COc1ccc(/C(C)=N/Nc2cccc(C(=O)O)c2)cc1OC 10.4 µM
Cc1ccc(C)c(NC(=O)c2cc(-c3cc(C)ccc3O)n[nH]2)c1 5.21 µM
COc1cc(OC)cc(C(=O)NCC(=O)OCc2nc3ccccc3s2)c1 0.464 µM
Cc1cc(N(C)C)ccc1N=Nc1ccc2ncccc2c1 1.65 µM
CCN(CC)c1ccc(/C=C(/C#N)C(=O)NCc2ccccc2)o1 10.4 µM
Cc1ccc(-n2c(C)c(C)c3c(NCCO)ncnc32)cc1 13.1 µM
Brc1ccc(/C=N/Nc2nc3ccccc3o2)cc1 1.04 µM
O=C(c1ccc(-c2cccc(C(F)(F)F)c2)o1)N1CCOCC1 14.7 µM
O=C(c1ccc(-c2cccc(Cl)c2Cl)o1)N1CCOCC1 4.65 µM
Cc1ccc2cc(NC(=O)Cc3ccccc3)ccc2n1 2.07 µM
Cc1cc(C)n2nc(-c3cccc(Br)c3)cc2n1 3.29 µM
CCC(=O)c1ccc(OCc2ccccc2)c(OC)c1 6.56 µM
COc1ccccc1OCCNC(=O)c1ccc2c(c1)CCC2 5.85 µM
CCCNC(=O)c1cccc(COc2ccccc2OC)c1 2.07 µM
COc1ccccc1OCCNC(=O)c1ccc(Br)cc1 16.5 µM
Cc1ccc(OCCNC(=O)c2ccc(C)cc2)cc1 14.7 µM
Clc1cccc(Cl)c1Cn1ccc(C2CC2)n1 10.4 µM
O=C(NCc1ccccc1)c1c[nH]c2cc3c(cc2c1=O)OCCO3 2.33 µM
Cc1cc(O)ccc1N/C=C/c1onc(C)c1[N+](=O)[O-] 1.04 µM
Cc1ccc(N/C=C/c2onc(C)c2[N+](=O)[O-])cc1 0.185 µM
Oc1ccccc1N1CCN(c2ccc3ccccc3n2)CC1 0.826 µM
O=C(c1ccc2ccccc2n1)N1CCN(c2ccccc2Cl)CC1 16.5 µM
CN(C)c1cnn(-c2ccccc2)c(=O)c1Cl 14.7 µM
CC(=O)Nc1ccc(OCC(O)Cn2ccnc2)cc1 (centres undefined) 16.5 µM
